The supplement of paper PMC8728848
This excerpt belongs to a sample that is enriched for the strongest signals.

Tests used:
Assay in all cases: glycan array binding signal (z-score within array); higher = stronger binding
Conditions in all cases: glycan notation: IUPAC condensed, linker removed
Fuc(a1-2)Gal(b1-3)GalNAc = biological target: Fuc(a1-2)Gal(b1-3)GalNAc
Procedure, shortened: (§1)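 Glycan array binding is given as a within-array Z-score, which can be read as non-binding when negative. The arrays, 3228 of them, came from the Consortium for Functional Glycomics database and were retained only where the protein sequence was available. Z-scores were averaged across arrays of the same protein sequence at different concentrations or buffers and across linkers.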

[1] = biological target: Fuc(a1-2)Gal(b1-3)GalNAc(b1-3)Gal
Procedure, shortened: as §1

[2] = biological target: Fuc(a1-2)Gal(b1-3)GalNAc(b1-3)Gal(a1-4)Gal(b1-4)Glc
Procedure, shortened: as §1

Fuc(a1-2)Gal(b1-3)GlcNAc = biological target: Fuc(a1-2)Gal(b1-3)GlcNAc
Procedure, shortened: as §1

[3] = biological target: Fuc(a1-2)[GalNAc(a1-3)]Gal(b1-4)[Fuc(a1-3)]GlcNAc
Procedure, shortened: as §1

Gal(a1-3)Gal(b1-3)GlcNAc = biological target: Gal(a1-3)Gal(b1-3)GlcNAc
Procedure, shortened: as §1

[4] = biological target: Gal(b1-3)GalNAc(b1-3)Gal(a1-4)Gal(b1-4)Glc
Procedure, shortened: as §1

[5] = biological target: Gal(b1-3)[Fuc(a1-4)]GlcNAc
Procedure, shortened: as §1

[6] = biological target: Gal(b1-3)[Fuc(a1-4)]GlcNAc(b1-3)Gal(b1-4)GlcNAc
Procedure, shortened: as §1

[7] = biological target: Gal(b1-4)GlcNAc(b1-3)GalNAc
Procedure, shortened: as §1

[8] = biological target: Gal3S(b1-3)[Fuc(a1-4)]GlcNAc
Procedure, shortened: as §1

GalNAc(a1-3)Gal = biological target: GalNAc(a1-3)Gal
Procedure, shortened: as §1

[9] = biological target: GlcNAc(b1-3)[GlcNAc(b1-6)]GalNAc
Procedure, shortened: as §1

GlcNAc(b1-4)GlcNAc = biological target: GlcNAc(b1-4)GlcNAc
Procedure, shortened: as §1

[10] = biological target: GlcNAc(b1-6)Gal(b1-4)GlcNAc
Procedure, shortened: as §1

[11] = biological target: Man(a1-2)Man(a1-2)Man(a1-6)[Man(a1-3)]Man
Procedure, shortened: as §1

[12] = biological target: Man(a1-2)Man(a1-3)[Man(a1-2)Man(a1-6)]Man
Procedure, shortened: as §1

[13] = biological target: Man(a1-2)Man(a1-6)[Man(a1-3)]Man(a1-6)[Man(a1-2)Man(a1-2)Man(a1-3)]Man
Procedure, shortened: as §1

[14] = biological target: Neu5Ac(a2-3)Gal(b1-3)GalNAc(b1-4)[Neu5Ac(a2-3)]Gal(b1-4)Glc
Procedure, shortened: as §1

[15] = biological target: Neu5Ac(a2-3)Gal(b1-4)GlcNAc(b1-3)Gal(b1-3)GlcNAc
Procedure, shortened: as §1

[16] = biological target: Neu5Ac(a2-3)Gal6S(b1-4)[Fuc(a1-3)]GlcNAc
Procedure, shortened: as §1

[17] = biological target: Neu5Ac(a2-6)Gal(b1-4)GlcNAc(b1-2)Man(a1-3)[GlcNAc(b1-2)Man(b1-4)GlcNAc(b1-2)Man(a1-6)]Man(b1-4)GlcNAc(b1-4)GlcNAc
Procedure, shortened: as §1

Neu5Ac(a2-6)GalNAc = biological target: Neu5Ac(a2-6)GalNAc
Procedure, shortened: as §1

[18] = biological target: Neu5Ac(a2-8)Neu5Ac(a2-8)Neu5Ac(a2-8)Neu5Ac(a2-3)[GalNAc(b1-4)]Gal(b1-4)Glc
Procedure, shortened: as §1

Neu5Ac(b2-6)GalNAc = biological target: Neu5Ac(b2-6)GalNAc
Procedure, shortened: as §1

[19] = biological target: Fuc(a1-2)[Gal(a1-3)]Gal(b1-3)GlcNAc
Procedure, shortened: as §1

[20] = biological target: Fuc(a1-3)[Gal(b1-4)]GlcNAc(b1-3)Gal(b1-3)[Fuc(a1-4)]GlcNAc
Procedure, shortened: as §1

[21] = biological target: Fuc(a1-3)[Gal(b1-4)]GlcNAc(b1-4)Gal(b1-4)[Fuc(a1-3)]GlcNAc
Procedure, shortened: as §1

Fuc(b1-3)GlcNAc = biological target: Fuc(b1-3)GlcNAc
Procedure, shortened: as §1

[22] = biological target: Gal(a1-3)[Gal(a1-4)]Gal(b1-4)GlcNAc
Procedure, shortened: as §1

[23] = biological target: Gal(b1-3)[Fuc(a1-4)]GlcNAc(b1-3)Gal(b1-4)[Fuc(a1-3)]GlcNAc
Procedure, shortened: as §1

[24] = biological target: Gal(b1-4)GalNAc(b1-3)[Fuc(a1-2)]Gal(b1-4)GlcNAc
Procedure, shortened: as §1

[25] = biological target: Gal(b1-4)GlcNAc(b1-3)Gal(b1-4)GlcNAc(b1-3)Gal(b1-4)GlcNAc
Procedure, shortened: as §1

[26] = biological target: Gal(b1-4)GlcNAc(b1-3)[Gal(b1-4)GlcNAc(b1-6)]GalNAc
Procedure, shortened: as §1

Gal3S(b1-3)GalNAc = biological target: Gal3S(b1-3)GalNAc
Procedure, shortened: as §1

Gal3S(b1-4)Glc6S = biological target: Gal3S(b1-4)Glc6S
Procedure, shortened: as §1

Gal3S6S(b1-4)GlcNAc = biological target: Gal3S6S(b1-4)GlcNAc
Procedure, shortened: as §1

GalNAc(a1-3)GalNAc = biological target: GalNAc(a1-3)GalNAc
Procedure, shortened: as §1

[27] = biological target: GlcNAc(a1-3)Gal(b1-4)GlcNAc
Procedure, shortened: as §1

[28] = biological target: GlcNAc(b1-3)[GlcNAc(b1-4)][GlcNAc(b1-6)]GlcNAc
Procedure, shortened: as §1

[29] = biological target: Man(a1-2)Man(a1-2)Man(a1-3)[Man(a1-2)Man(a1-3)[Man(a1-2)Man(a1-6)]Man(a1-6)]Man(b1-4)GlcNAc(b1-4)GlcNAc
Procedure, shortened: as §1

[30] = biological target: Neu5Ac(a2-3)Gal(b1-3)GlcNAc(b1-3)Gal(b1-4)GlcNAc
Procedure, shortened: as §1

[31] = biological target: Neu5Ac(a2-3)Gal(b1-4)GlcNAc6S
Procedure, shortened: as §1

[32] = biological target: Neu5Ac(a2-3)[Neu5Ac(a2-6)]GalNAc
Procedure, shortened: as §1

[33] = biological target: Neu5Ac(a2-8)Neu5Ac(a2-8)Neu5Ac(a2-3)[GalNAc(b1-4)]Gal(b1-4)Glc
Procedure, shortened: as §1

B1: Glycodelin A (Homo sapiens), P09466 (protein)
chain: MLCLLLTLGVALVCGVPAMDIPQTKQDLELPKLAGTWHSMAMATNNISLMATLKAPLRVHITSLLPTPEDNLEIVLHRWENNSCVEKKVLGEKTENPKKFKINYTVANEATLLDTDYDNFLFLCLQDTTTPIQSMMCQYLARVLVEDDEIMQGFIRAFRPLPRHLWYLLDLKQMEEPCRF
In the case of B1, the “glycan array binding signal (z-score)” value (Fuc(a1-2)Gal(b1-3)GalNAc) is reported as -0.421, the “glycan array binding signal (z-score)” value [1] is reported as -0.414 and the “glycan array binding signal (z-score)” value [2] is reported as -0.485. The “glycan array binding signal (z-score)” value (Fuc(a1-2)Gal(b1-3)GlcNAc) was -0.318, the “glycan array binding signal (z-score)” value [3] was -0.439 and the “glycan array binding signal (z-score)” value (Gal(a1-3)Gal(b1-3)GlcNAc) was 4.32. The “glycan array binding signal (z-score)” value [4] was -0.473, the “glycan array binding signal (z-score)” value [5] was 0.183 and the “glycan array binding signal (z-score)” value [6] was 1.52. The “glycan array binding signal (z-score)” value [7] was -0.373, the “glycan array binding signal (z-score)” value [8] was 3.69 and the “glycan array binding signal (z-score)” value (GalNAc(a1-3)Gal) was -0.099. The “glycan array binding signal (z-score)” value [9] was -0.397, the “glycan array binding signal (z-score)” value (GlcNAc(b1-4)GlcNAc) was -0.002 and the “glycan array binding signal (z-score)” value [10] was -0.5. The “glycan array binding signal (z-score)” value [11] was -0.508, the “glycan array binding signal (z-score)” value [12] was -0.43 and the “glycan array binding signal (z-score)” value [13] was -0.427. For the same binder, the “glycan array binding signal (z-score)” value [14] was -0.406, the “glycan array binding signal (z-score)” value [15] was -0.449 and the “glycan array binding signal (z-score)” value [16] was -0.448. The “glycan array binding signal (z-score)” value [17] was 2.02, the “glycan array binding signal (z-score)” value (Neu5Ac(a2-6)GalNAc) was 4.31 and the “glycan array binding signal (z-score)” value [18] was 4.64. The “glycan array binding signal (z-score)” value (Neu5Ac(b2-6)GalNAc) was 3.68.

B2: Tim-4 (Mus musculus), Q6U7R4 (protein)
chain: MSKGLLLLWLVTELWWLYLTPAASEDTIIGFLGQPVTLPCHYLSWSQSRNSMCWGKGSCPNSKCNAELLRTDGTRIISRKSTKYTLLGKVQFGEVSLTISNTNRGDSGVYCCRIEVPGWFNDVKKNVRLELRRATTTKKPTTTTRPTTTPYVTTTTPELLPTTVMTTSVLPTTTPPQTLATTAFSTAVTTCPSTTPGSFSQETTKGSAFTTESETLPASNHSQRSMMTISTDIAVLRPTGSNPGILPSTSQLTTQKTTLTTSESLQKTTKSHQINSRQTILIIACCVGFVLMVLLFLAFLLRGKVTGANCLQRHKRPDNTEDSDSVLNDMSHGRDDEDGIFTL
For B2, the “glycan array binding signal (z-score)” value (Fuc(a1-2)Gal(b1-3)GalNAc) was -0.114, the “glycan array binding signal (z-score)” value [19] was 0.285 and the “glycan array binding signal (z-score)” value [3] was 0.089. For the same binder, the “glycan array binding signal (z-score)” value [20] was 0.006, the “glycan array binding signal (z-score)” value [21] was -0.188 and the “glycan array binding signal (z-score)” value (Fuc(b1-3)GlcNAc) was -0.139. The “glycan array binding signal (z-score)” value [22] was -0.083, the “glycan array binding signal (z-score)” value [23] was -0.25 and the “glycan array binding signal (z-score)” value [24] was -0.661. For the same binder, the “glycan array binding signal (z-score)” value [25] was -0.396, the “glycan array binding signal (z-score)” value [26] was -0.345 and the “glycan array binding signal (z-score)” value (Gal3S(b1-3)GalNAc) was 2.34. The “glycan array binding signal (z-score)” value (Gal3S(b1-4)Glc6S) was 1.82, the “glycan array binding signal (z-score)” value (Gal3S6S(b1-4)GlcNAc) was 1.9 and the “glycan array binding signal (z-score)” value (GalNAc(a1-3)GalNAc) was -0.157. The “glycan array binding signal (z-score)” value [27] was -0.514, the “glycan array binding signal (z-score)” value [28] was 1.75 and the “glycan array binding signal (z-score)” value [29] was 0.032. For the same binder, the “glycan array binding signal (z-score)” value [30] was -0.953, the “glycan array binding signal (z-score)” value [31] was -0.51 and the “glycan array binding signal (z-score)” value [32] was -0.437. The “glycan array binding signal (z-score)” value [33] was 1.32.
